For 40 compounds, outcome and AC50 results are on record in PubChem BioAssay (EPA / NIEHS).

SMILES strings stand for the structures. Where “and” joins values, the source holds several entries; their conditions need not be identical. Equal values may be shown once. Calls of active or inactive are those of the source. The calls were made as follows: active = hit-call score of the fitted dose curve at least 0.9, where 1 is the maximum; inactive = score below 0.9.

Broadly, the AC50 is the concentration giving half of the maximal activity seen.

The nature of this test: BSK_hDFCGF_Proliferation: Cell Proliferation Assessment in the BioMAP Diversity Plus: hDFCGF Assay (AID 2283059).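 Also: curves fitted for both rise and fall of signal versus DMSO baseline.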 To be noted: primary human foreskin fibroblasts. Here is the method: BSK_hDFCGF is a cell-based, multiplexed-readout assay that uses foreskin fibroblast, a human skin primary cell, with measurements taken at 24 hours after chemical dosing in a 96-well plate.BSK_hDFCGF_Proliferation is an assay component measured in the BSK_hDFCGF assay. It measures […] related to cell proliferation using Sulforhodamine staining technology.Data from the assay component BSK_hDFCGF_Proliferation was analyzed into 1 assay endpoint. This assay endpoint, BSK_hDFCGF_Proliferation, was analyzed with bidirectional fitting relative to DMSO as the negative control and baseline of activity. Using a type of viability reporter, measures of total protein for gain or loss-of-signal activity can be used to understand the viability at the cellular-level. Furthermore, this assay endpoint can be referred to as a secondary readout, because this assay has produced multiple assay endpoints where this one serves a viability function. To generalize the intended target to other relatable targets, this assay endpoint is annotated to the cell cycle intended target family, where the subfamily is proliferation.
The levels of cell surface (or secreted, indicated by the prefix "s") biomarker endpoints were measured by ELISA. Overt cytotoxicity to cells in confluent adherent cultures (all systems other than the BT system) was assessed by measuring total protein levels using sulforhodamine B (SRB) staining in parallel cultures at the time of biomarker measurements, indicated as SRB endpoints. For proliferation assays for adherent cell types, individual cell types are cultured at sub-confluence and relative cell numbers quantified by SRB staining at time points optimized for each system (48 h: 3C and CASM3C systems; 72 h: BT and HDF3CGF systems; 96 h: SAg system). SRB was performed by staining cells with 0.1% SRB after fixation with 10% TCA and reading wells at 560 nm.Viability and proliferation of PBMC (T cells) was quantified by Alamar Blue reduction for the SAg and BT systems. For PBMC viability (referred to as PBMC Cytotoxicity within the assay endpoint names), cells were plated (75,000/well in a 96-well plate) and then chemical samples added for 1 h before addition of activators, SEB and TSST-1 (20 ng/mL final concentration each). Cells were incubated for 90 h. Then, Alamar Blue (20 uL/well) (Invitrogen, Cat DAL1100) was added for 6 h, and the plates were read with a fluorescence microplate reader at 546/580 nm (excitation/emission). For PBMC proliferation, cells were plated and activated as above but incubated for only 16 h prior to addition of Alamar Blue. Plates were read after 6 h.
Turning to `NC(=S)Nc1ccccc1`, the result was inactive. Regarding `O=C1C2(Cl)C3(Cl)C4(Cl)C(Cl)(Cl)C5(Cl)C3(Cl)C1(Cl)C5(Cl)C24Cl` (stereo not given), the AC50 is 1.42 µM (active). Still for that read-out and setting: the figure for `CCOP(=S)(OCC)Oc1nc(Cl)c(Cl)cc1Cl` is 14.9 µM (active). Consider `O=[N+]([O-])c1ccc(O)c([N+](=O)[O-])c1`, for which the result was inactive. Still for that read-out and setting: the entry for `CCSC(C)CC1CC(=O)C(C(CC)=NOC/C=C/Cl)=C(O)C1` (stereo not given) is “inactive”. Consider `CC(C)(OO)c1ccccc1`, for which the AC50 is 6.71 µM (active). Take `CC(C)(c1ccccc1)c1ccc(O)c(C(C)(C)c2ccccc2)c1`: the AC50 is 2.82 µM (active).

For the compound `Oc1cccc2cccnc12`, the AC50 is 0.852 µM (active).

Regarding `COC(=O)c1sccc1S(=O)(=O)NC(=O)Nc1nc(C)nc(OC)n1`, the outcome was inactive.

`CCCCCCCCC(=O)NCc1ccc(O)c(OC)c1`: the outcome was inactive. On the same count and under the same terms, with `BrCCBr` the entry was “inactive”; with `CN(C)N=O`, “inactive”. For `OCc1ccco1`, the AC50 is 29.6 µM (active). For `CCOP(=S)(OCC)SCSP(=S)(OCC)OCC`, the AC50 was 31.6 µM (active). On to `O=C(O)C(Cl)(Cl)Cl`, for which the outcome was inactive. On the same count and under the same terms, the entry for `Oc1ccc(-c2ccccc2)cc1` is “inactive”.

Take `C[C@]12CCC(=O)C[C@@H]1CC[C@@H]1[C@@H]2CC[C@]2(C)[C@@H](O)CC[C@@H]12`: the result was inactive. Consider `C=CC(=O)OCCCCCC(C)C`, for which the result was inactive.

Regarding `Cc1ccccc1N`, the result was inactive. On to `COP(=S)(OC)Oc1cc(Cl)c(Cl)cc1Cl`, for which the result was inactive. Turning to `Oc1c(I)cc(I)cc1I`, the AC50 was 8.03 µM (active). Consider `O=C(O)CCC(F)(C(F)(F)F)C(F)(F)F`, for which the result was inactive.

`O=C(O)C(F)(F)C(F)(F)C(F)(F)C(F)(F)C(F)(F)C(F)(F)F`: the outcome was inactive. On the same count and under the same terms, the entry for `O=Cc1cccc(Oc2ccccc2)c1` is “inactive”; for `Nc1ncc([N+](=O)[O-])s1` it is “inactive”. As for `ClC1(Cl)C2(Cl)C3(Cl)C4(Cl)C(Cl)(Cl)C5(Cl)C3(Cl)C1(Cl)C5(Cl)C24Cl` (stereo not given), the AC50 is 0.572 µM (active). With `CC(=O)[O][Hg][c]1ccccc1`, the AC50 was 0.148 µM (active). Consider `CC(=O)OC(c1ccccc1)C(Cl)(Cl)Cl` (stereo not given), for which the AC50 is 31 µM (active) and 25.6 µM (active). The same measure, in the same setting: the figure for `CCCCCCCCc1ccc(O)cc1` is 7.67 µM (active). As for `CCC(=O)C(CC(C)N(C)C)(c1ccccc1)c1ccccc1` (stereo not given), the result was inactive. As to `CC(=O)C(Cl)C(=O)N(C)C` (stereo not given), the concentration at half-maximal activity (AC50) is 26 µM (active). For the compound `ClC1=C(Cl)[C@]2(Cl)[C@H]3[C@H]([C@H]4C=C[C@H]3C4)[C@@]1(Cl)C2(Cl)Cl`, the AC50 is 8.76 µM (active). As to `O=C(O)C(F)(F)C(F)(F)C(F)(F)C(F)(F)C(F)(F)C(F)(F)C(F)(F)C(F)(F)C(F)(F)C(F)(F)F`, the concentration at half-maximal activity (AC50) is 4.01 µM (active) and 2.28 µM (active) and 2.17 µM (active).

Turning to `ClCC(Cl)CCl`, the outcome was inactive.

As to `COP(=S)(OC)Oc1ccc(S(=O)(=O)N(C)C)cc1`, the half-maximal activity concentration (AC50) is 28.2 µM (active). `ClC(Cl)=C(Cl)C(Cl)=C(Cl)Cl`: the AC50 is 29.4 µM (active).

As for `C[C@@H]1C[C@@H]([C@H](O)CC2CC(=O)NC(=O)C2)C(=O)[C@@H](C)C1`, the AC50 was 4.27 µM (active). Turning to `CCNc1nc(NC(C)(C)C)nc(SC)n1`, the result was inactive.

As to `CC12CC1(C)C(=O)N(c1cc(Cl)cc(Cl)c1)C2=O` (stereo not given), the result was inactive.

Consider `CCOP(=S)(OCC)Oc1ccc(S(C)=O)cc1` (stereo not given), for which the outcome was inactive.
